Experimental data published in PubChem BioAssay (NCATS).
Inconclusive results are not listed. Active and inactive are the calls of the source. Unless noted, calls follow the shape of the dose curve; as a rule, active = well fitted curve in the direction sought with a large enough effect; inconclusive = small, poorly fitted or top-dose-only effect, or another doubt; inactive = no such curve, though single readings can be large; an effect the other way counts as inactive or inconclusive.

Key:
[1] = AP1 Signaling Pathway (AID 357; active = well fitted curve in either direction with a large enough effect, not every such curve was filed as active;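 also: ME-180 reporter cells stimulated with EGF at its EC50 level; % is scaled to controls: 0 for no effect and ±100 for the full control effect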)
In short: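 A ratiometric CCF4 readout (405 nm excitation; 460 and 530 nm emission) quantified AP-1-driven beta-lactamase in ME-180 cells after 5 h with compound and EC50 EGF; AC50 values were derived for activators and inhibitors.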

[2] = target: Cytochrome P450 1A2 (Homo sapiens) (UniProt P05177); assay: p450-cyp1a2 (AID 410; calls by dose curve; also: potency is read from the fitted curve at half-maximal effect;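 as to activity change, negative = inhibition: -100% = full effect of reference inhibitor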)
Cytochrome P450 1A2 (Homo sapiens), sequence (P05177 whole entry, looked up): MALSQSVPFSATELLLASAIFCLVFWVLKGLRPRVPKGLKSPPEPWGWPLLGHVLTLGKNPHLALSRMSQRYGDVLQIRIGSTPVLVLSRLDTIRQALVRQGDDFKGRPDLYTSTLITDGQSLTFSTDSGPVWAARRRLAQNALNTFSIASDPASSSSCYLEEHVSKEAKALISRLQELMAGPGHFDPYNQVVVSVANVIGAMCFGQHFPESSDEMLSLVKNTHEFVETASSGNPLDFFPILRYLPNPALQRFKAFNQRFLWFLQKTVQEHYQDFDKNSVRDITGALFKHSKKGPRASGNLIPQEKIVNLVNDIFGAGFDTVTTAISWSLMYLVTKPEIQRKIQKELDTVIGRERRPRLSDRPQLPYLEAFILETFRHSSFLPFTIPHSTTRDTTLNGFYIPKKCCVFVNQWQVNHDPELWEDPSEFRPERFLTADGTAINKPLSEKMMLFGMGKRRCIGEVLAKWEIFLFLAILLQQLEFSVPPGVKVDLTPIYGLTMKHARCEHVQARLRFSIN
In short: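 Read-out is luminescence from luciferin produced by CYP1A2 demethylation of Luciferin-ME (100uM, at Km). Detection reagent stopped the 60 min NADPH-dependent reaction; signals were normalized to 57 uM furafylline.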

[3] = Stat Signaling Pathway (AID 446; active = well fitted curve in either direction with a large enough effect, not every such curve was filed as active;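 also: ME-180 cervical cancer cells given 40 pM IL-6 alongside compound; SIE-controlled beta-lactamase reporter measured as 460/530 nm FRET emission ratio; % is scaled to controls: 0 for no effect and ±100 for the full control effect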)
In short: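 Compound effects on IL-6-induced STAT reporter activity were measured in ME-180 cells. After overnight culture, cells were co-treated with 40 pM IL-6 for 5 hrs before beta-lactamase substrate loading at room temperature.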

[4] = target: Glucocorticoid receptor (Homo sapiens) (UniProt P04150); assay: GR-GFP Redistribution (AID 450;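 active = compounds whose dose series gives a full or clear partial fitted curve of increased nuclear translocation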; also: potency is read from the fitted curve at half-maximal effect); conditions: U2OS GR-GFP nuclear translocation, laser cytometry, 2 h
Glucocorticoid receptor (Homo sapiens), sequence (P04150 whole entry, looked up, the tested form may be a part): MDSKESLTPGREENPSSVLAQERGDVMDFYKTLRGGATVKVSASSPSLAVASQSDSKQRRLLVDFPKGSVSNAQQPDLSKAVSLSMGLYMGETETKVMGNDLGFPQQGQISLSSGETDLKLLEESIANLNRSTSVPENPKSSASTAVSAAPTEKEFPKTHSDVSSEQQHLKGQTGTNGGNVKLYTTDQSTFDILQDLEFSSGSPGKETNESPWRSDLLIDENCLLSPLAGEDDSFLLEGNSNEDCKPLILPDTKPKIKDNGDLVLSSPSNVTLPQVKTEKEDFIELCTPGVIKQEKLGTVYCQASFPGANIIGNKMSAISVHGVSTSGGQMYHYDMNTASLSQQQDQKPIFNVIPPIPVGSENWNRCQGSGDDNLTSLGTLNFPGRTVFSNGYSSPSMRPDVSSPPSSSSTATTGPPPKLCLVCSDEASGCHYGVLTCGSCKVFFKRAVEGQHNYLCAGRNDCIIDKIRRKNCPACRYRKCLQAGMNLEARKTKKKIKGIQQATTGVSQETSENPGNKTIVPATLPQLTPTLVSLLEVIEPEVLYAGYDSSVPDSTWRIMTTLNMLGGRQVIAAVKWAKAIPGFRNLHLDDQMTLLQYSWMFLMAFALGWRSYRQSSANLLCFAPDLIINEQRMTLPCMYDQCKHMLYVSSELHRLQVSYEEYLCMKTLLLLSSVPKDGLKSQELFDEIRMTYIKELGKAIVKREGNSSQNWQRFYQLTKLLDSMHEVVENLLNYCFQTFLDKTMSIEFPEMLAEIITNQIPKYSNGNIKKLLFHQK

[5] = target: Glucocorticoid receptor (Homo sapiens) (UniProt P04150); assay: GR-EFC Redistribution (AID 451; calls by dose curve; also: potency is read from the fitted curve at half-maximal effect); conditions: CHO-K1 GR-EFC translocation, beta-gal luminescence, 2 h
In short: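 CHO-K1 cells expressing nuclear EA and GR-ED fragments of b-gal; compounds titrated up to 46 uM final, 2 h at 37 C. GR nuclear translocation read as complemented b-gal luminescence after 1 h RT detection.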

[6] = target: Mitogen-activated protein kinase 10 (Mus musculus) (UniProt Q61831); assay: JNK3 AlphaScreen Assay (AID 530; active = well fitted curve in either direction with a large enough effect, not every such curve was filed as active;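 also: kinase came from lysate of stimulated human HepG2 cells; signal reports phosphorylation of biotinylated GST-cJun 1-79 at Ser73 with 10 µM ATP; % is scaled to controls: 0 for no effect and ±100 for the full control effect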)
In short: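 HepG2 lysate (IL-1b/TNFa pre-activated) + biotin-GST-cJun 1-79 + anti-pSer73 cJun; cpd titration, 15 min RT; ATP 10 uM start; Tris pH 7.6, MgCl2, DTT, vanadate; beads in EDTA buffer; AlphaScreen.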

[7] = target: 3',5'-cyclic-AMP phosphodiesterase 4B (Homo sapiens) (UniProt Q07343); assay: qHTS Assay for Inhibitors of PDE-IV (AID 607; active = well fitted activation curve with a large enough effect in the main read-out, with a control signal flat, not every such curve was filed as active; also: % of control where 0% means no effect)
3',5'-cyclic-AMP phosphodiesterase 4B (Homo sapiens), sequence (Q07343 whole entry, looked up): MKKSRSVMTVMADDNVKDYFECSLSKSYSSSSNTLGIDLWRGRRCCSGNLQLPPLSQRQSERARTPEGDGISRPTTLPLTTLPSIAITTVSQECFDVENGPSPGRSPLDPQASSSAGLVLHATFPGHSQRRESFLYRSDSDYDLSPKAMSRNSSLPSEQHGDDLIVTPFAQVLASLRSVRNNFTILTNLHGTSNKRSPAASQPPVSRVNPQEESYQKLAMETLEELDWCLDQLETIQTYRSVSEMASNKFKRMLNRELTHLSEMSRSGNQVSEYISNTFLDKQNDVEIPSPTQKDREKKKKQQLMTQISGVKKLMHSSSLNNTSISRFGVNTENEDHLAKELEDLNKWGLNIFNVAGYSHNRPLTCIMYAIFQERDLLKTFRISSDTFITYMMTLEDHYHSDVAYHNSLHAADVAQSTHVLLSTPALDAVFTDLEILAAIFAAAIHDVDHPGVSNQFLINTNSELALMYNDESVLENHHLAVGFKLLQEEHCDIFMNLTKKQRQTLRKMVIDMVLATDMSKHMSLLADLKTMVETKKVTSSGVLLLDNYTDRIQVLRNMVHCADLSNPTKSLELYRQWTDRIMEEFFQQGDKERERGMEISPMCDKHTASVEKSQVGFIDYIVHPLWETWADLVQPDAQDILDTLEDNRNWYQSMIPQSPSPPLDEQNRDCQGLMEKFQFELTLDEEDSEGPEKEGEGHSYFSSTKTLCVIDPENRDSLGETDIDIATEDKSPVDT
In short: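 ACTOne HEK293 cells carry a modified cAMP-gated CNG channel and express endogenous PDE4; plated 1000 cells/well, compounds up to 22.9 uM final. Membrane-potential dye fluorescence (ex 535/em 590) was read; parental cells received 10 uM forskolin + 100 uM RO 20-1724.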

[8] = qHTS Assay for Lipid Storage Modulators (AID 1519; calls by dose curve); conditions: Drosophila S3 cells, BODIPY lipid droplet/cell ratio, laser cytometry, cells loaded with oleic acid; for activity change, negative = inhibition: at 25.7 µM (top of the series)
In short: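 Cells seeded at 5,000 per well were treated with compounds over a concentration series and loaded with oleic acid (400 uM, as added). Lipid droplet fluorescence (488 nm excitation, 500-530 nm channel) was read by laser-scanning cytometry and normalized to 20 uM Triacsin C.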

[9] = target: ATP-dependent 6-phosphofructokinase (Trypanosoma brucei brucei) (UniProt O15648); assay: qHTS Assay to Find Inhibitors of T. brucei phosphofructokinase: hit validation (AID 492961); also: % is scaled to controls: 0 for no effect and ±100 for the full control effect
ATP-dependent 6-phosphofructokinase (Trypanosoma brucei brucei), sequence (O15648 whole entry, looked up): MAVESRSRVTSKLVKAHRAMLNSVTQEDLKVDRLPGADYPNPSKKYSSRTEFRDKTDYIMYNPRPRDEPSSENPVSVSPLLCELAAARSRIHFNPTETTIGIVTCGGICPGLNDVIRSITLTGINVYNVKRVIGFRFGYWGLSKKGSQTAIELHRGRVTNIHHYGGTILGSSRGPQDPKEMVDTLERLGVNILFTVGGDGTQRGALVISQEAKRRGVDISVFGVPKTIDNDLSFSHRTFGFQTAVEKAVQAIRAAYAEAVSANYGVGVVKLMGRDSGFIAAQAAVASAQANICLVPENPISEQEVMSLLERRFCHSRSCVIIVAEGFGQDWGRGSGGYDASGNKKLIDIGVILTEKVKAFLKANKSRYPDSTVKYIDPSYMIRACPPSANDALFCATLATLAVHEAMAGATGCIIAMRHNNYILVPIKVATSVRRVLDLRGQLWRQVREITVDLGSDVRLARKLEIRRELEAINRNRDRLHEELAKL
In short: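 Luminescence from ADP-Glo reports ADP generated as T. brucei PFK (1.25 nM) phosphorylates 0.5 mM fructose-6-phosphate using 0.1 mM ATP. Reactions ran 45 min at room temperature, pH 8.0.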

[10] = target: Ubiquitin carboxyl-terminal hydrolase 1 (Homo sapiens) (UniProt O94782); assay: Inhibitors of USP1/UAF1: Pilot qHTS (AID 504865);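 also: rhodamine fluorescence freed from ubiquitin-rhodamine substrate followed over time; top concentration of the series differs between compounds; % is scaled to controls: 0 for no effect and ±100 for the full control effect; nearly all actives have a fitted effect of over 35% in size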
Ubiquitin carboxyl-terminal hydrolase 1 (Homo sapiens), sequence (O94782 whole entry, looked up): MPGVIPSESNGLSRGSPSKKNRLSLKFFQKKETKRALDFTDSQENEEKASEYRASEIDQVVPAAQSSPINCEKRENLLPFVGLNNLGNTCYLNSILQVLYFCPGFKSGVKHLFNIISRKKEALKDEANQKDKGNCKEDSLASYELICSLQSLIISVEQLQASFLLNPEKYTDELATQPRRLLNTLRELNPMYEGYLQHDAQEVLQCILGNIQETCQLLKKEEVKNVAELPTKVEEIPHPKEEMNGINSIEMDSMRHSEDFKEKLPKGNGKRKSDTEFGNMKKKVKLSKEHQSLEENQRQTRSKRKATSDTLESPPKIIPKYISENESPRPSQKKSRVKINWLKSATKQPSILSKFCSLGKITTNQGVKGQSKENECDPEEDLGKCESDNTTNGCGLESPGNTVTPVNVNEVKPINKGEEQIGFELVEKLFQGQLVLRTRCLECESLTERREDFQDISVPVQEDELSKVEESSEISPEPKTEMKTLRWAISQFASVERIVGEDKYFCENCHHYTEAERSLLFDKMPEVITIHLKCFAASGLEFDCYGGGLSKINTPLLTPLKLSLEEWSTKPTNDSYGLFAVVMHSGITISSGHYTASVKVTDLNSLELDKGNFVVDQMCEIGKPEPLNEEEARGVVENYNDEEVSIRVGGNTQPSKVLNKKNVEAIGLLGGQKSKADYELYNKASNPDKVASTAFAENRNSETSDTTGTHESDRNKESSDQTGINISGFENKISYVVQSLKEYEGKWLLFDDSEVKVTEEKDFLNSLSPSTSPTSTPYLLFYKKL
In short: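 Kinetic fluorescence assay: 1nM USP1/UAF1, 15 min compound preincubation, then 150nM Ub-Rho; 480/540 nm.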

[11] = target: Luciferin 4-monooxygenase (Photinus pyralis) (UniProt P08659); assay: Biochemical firefly luciferase enzyme assay for NPC (AID 624030);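 also: purified P. pyralis luciferase at 10 nM with luciferin and ATP substrate; 0% = DMSO and -100% = full luciferase inhibition by PTC124 control; nearly all actives have a fitted effect of over 70% in size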
Luciferin 4-monooxygenase (Photinus pyralis), sequence (P08659 whole entry, looked up): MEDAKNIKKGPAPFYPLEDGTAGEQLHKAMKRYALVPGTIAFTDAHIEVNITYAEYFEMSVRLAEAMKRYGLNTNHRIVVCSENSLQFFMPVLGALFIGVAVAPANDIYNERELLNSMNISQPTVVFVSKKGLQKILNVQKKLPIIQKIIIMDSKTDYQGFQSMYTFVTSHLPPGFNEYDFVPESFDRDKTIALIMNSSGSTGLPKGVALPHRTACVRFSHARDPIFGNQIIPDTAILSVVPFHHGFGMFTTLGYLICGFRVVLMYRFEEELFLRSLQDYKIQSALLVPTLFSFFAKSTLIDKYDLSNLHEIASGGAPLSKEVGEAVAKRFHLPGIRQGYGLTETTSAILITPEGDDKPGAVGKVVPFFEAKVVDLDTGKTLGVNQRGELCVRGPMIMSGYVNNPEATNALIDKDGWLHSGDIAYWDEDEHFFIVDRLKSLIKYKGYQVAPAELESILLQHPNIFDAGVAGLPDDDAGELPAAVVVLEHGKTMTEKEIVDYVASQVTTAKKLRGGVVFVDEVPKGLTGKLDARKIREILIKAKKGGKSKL
In short: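 Purified P. pyralis luciferase at 10 nM in 50 mM Tris Acetate (final), luminescence read within 5 minutes of enzyme addition to compounds. Activity normalised to PTC124 versus DMSO; concentration-response curves classed by r2, magnitude and activity.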

[12] = S16 Schwann cell viability assay (CellTiter-Glo assay) (AID 624031);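 also: cellular ATP luminescence as a viability measure; plate controls were DMSO-treated cells for no effect and cell-free wells for full effect; nearly all actives have a fitted effect of over 70% in size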
In short: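 This viability control uses native rat S16 Schwann cells grown in DMEM plus 10% FBS. After a 24 h compound treatment at 37 °C, CellTiter-Glo luminescence reports ATP content, scaled against DMSO-treated and cell-free wells.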

[13] = qHTS profiling for inhibitors of Plasmodium falciparum proliferation (AID 504749);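 also: 0% = DMSO vehicle and full inhibition = artemisinin control; nearly all actives have a fitted effect of over 60% in size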; conditions: P. falciparum in erythrocytes, SYBR Green DNA, 72 h, at 12.8 µM (top of the series)
In short: (§1)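 SYBR Green fluorescence (ex 485 nm, em 535 nm) reports parasite DNA after 72 h compound exposure of infected red cells at 0.3% parasitemia, 2.5% hematocrit; signal normalized to 0.29 uM artemisinin and vehicle wells.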

C2A = assay: as above; conditions: P. falciparum in erythrocytes, SYBR Green DNA, 72 h; series mostly up to 12.8 µM
In short: as §1

CP191 = assay: as above; conditions: P. falciparum in erythrocytes, SYBR Green DNA, 72 h; series mostly up to 12.8 µM
In short: as §1

CP250 = assay: as above; conditions: P. falciparum in erythrocytes, SYBR Green DNA, 72 h; series mostly up to 12.8 µM
In short: as §1

FAB9 = assay: as above; conditions: P. falciparum in erythrocytes, SYBR Green DNA, 72 h; series mostly up to 12.8 µM
In short: as §1

JCK = assay: as above; conditions: P. falciparum in erythrocytes, SYBR Green DNA, 72 h; series mostly up to 12.8 µM
In short: as §1

SC27B = assay: as above; conditions: P. falciparum in erythrocytes, SYBR Green DNA, 72 h; series mostly up to 12.8 µM
In short: as §1

[14] = NFAT Signaling Pathway (AID 444; active = well fitted curve in either direction with a large enough effect, not every such curve was filed as active); conditions: Jurkat NFAT-bla M1, carbachol, beta-lactamase ratio, 5 h; at 17.2 µM (top of the series) unless noted
In short: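 Jurkat cells with NFAT-driven β-lactamase reporter and co-expressed M1 receptor, stimulated with carbachol (final 1 uM, ~EC50), compound titration, 5 h at 37 °C. CCF4 loaded 1 h at RT; 460/530 nm ratio gave %activity and AC50.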

[15] = measured here: cell count channel max response
[16] = measured here: lipid channel max response

CC(C)NC[C@H]1CCc2cc(CO)c([N+](=O)[O-])cc2N1
active: Potency [2] 10 µM
-14.1%: max response [8, 16]
-10%: max response [8, 15]
inactive: outcome [1] | outcome [3] | Potency [4] > 20.6 µM | Potency [5] > 20.6 µM | Potency [6] | outcome [7] | activity change, negative = inhibition [8] -3.1% | outcome [9] | Potency [10] | Potency [11] | outcome [12] | activity, negative = inhibition ([13]; parasite line A) 7.96% | activity, negative = inhibition ([13]; parasite line B) 12.7% | Potency (C2A) | Potency (CP191) | Potency (CP250) | Potency (FAB9) | Potency (JCK) | Potency (SC27B)

CCN1CCN(C(=O)N[C@H](C(=O)N[C@@H]2C(=O)N3[C@@H]2SC(C)(C)[C@@H]3C(=O)O)c2ccccc2)C(=O)C1=O
-7.94%: max response [8, 15]
-7.68%: max response [8, 16]
inactive: outcome [1] | Potency [2] | activity change, negative = inhibition [14] -2.87% | outcome [3] | Potency [6] | outcome [7] | activity change, negative = inhibition [8] 0.264% | Potency [10]

C#C[C@@]1(O)CC[C@@H]2[C@@H]3CCC4=CC(=O)CC[C@@H]4[C@H]3CC[C@]21CC
inactive: outcome [1] | Potency [2] | outcome [3] | Potency [5] > 20.6 µM | Potency [6] | outcome [7] | activity change, negative = inhibition [8] -1.97% | Potency [10]
-10.4%: max response [8, 16]
active: Potency [4] 0.0832 µM
-10.3%: max response [8, 15]

O=C(/C=C\C=C/c1ccc2c(c1)OCO2)N1CCCCC1
inactive: outcome [1] | activity change, negative = inhibition [14] -3.46% | outcome [3] | Potency [6] | activity change, negative = inhibition [8] 2%
1.28%: max response [8, 16]
-1.9%: max response [8, 15]
active: Potency [2] 3.16 µM

CN(C)CCn1nnnc1SCC1=C(C(=O)O)N2C(=O)[C@@H](NC(=O)Cc3csc(N)n3)[C@@H]2SC1
inactive: outcome [1] | Potency [2] | outcome [3] | Potency [4] > 20.6 µM | Potency [5] > 20.6 µM | Potency [6] | outcome [7] | activity change, negative = inhibition [8] -0.351% | outcome [9] | Potency [10] | Potency [11] | outcome [12] | activity, negative = inhibition ([13]; parasite line A) 0.61% | activity, negative = inhibition ([13]; parasite line B) 1.06% | Potency (C2A) | Potency (CP250) | Potency (FAB9) | Potency (SC27B)
-8.06%: max response [8, 15]
-8.86%: max response [8, 16]

C[C@@H]1C[C@H](OC(=O)c2ccccc2O)CC(C)(C)C1
-10.7%: max response [8, 16]
inactive: outcome [1] | outcome [3] | Potency [4] > 20.6 µM | Potency [5] > 20.6 µM | Potency [6] | outcome [7] | activity change, negative = inhibition [8] -2.75% | Potency [10]
active: Potency [2] 12.6 µM
-8.27%: max response [8, 15]
